Screens from PubChem.
ATXN viability: cell viability loss in ATXN counter-screen | Potency, µM (doses to about 56.7 µM), most hits filed as cytotoxic | S2 cells (HEK-293 line with an ATXN2-luciferase reporter) viability, CellTiter-Fluor protease fluorescence, 24 h | actives 0.49% (n = 400,000) | AID 651635; also: potency is read from the fitted curve at half-maximal effect; nearly all actives have a fitted effect of over 40% in size
ATXN2 expr inh: reduces ATXN2 reporter expression in HEK-293 cells; Potency, µM (highest dose often 57 µM), for inactives: top-dose activity change, negative = inhibition, hits mostly inhibitors; actives 0.72% (n = 360,000); HEK-293 ATXN2-luciferase reporter, luminescence, 24 h; also: potency is read from the fitted curve at half-maximal effect; % is scaled to controls: 0 for no effect and ±100 for the full control effect; nearly all actives have a fitted effect of over 55% in size
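ATXN2-luciferase reporter cells (luciferase flanked by upstream and downstream ATXN2 gene portions) were treated 24 h at 37 °C with compounds at up to 57 uM. SteadyGlo luminescence gave expression; GF-AFC fluorescence gave viability.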
Integrin act MD: activators of alpha7 integrin expression for muscular dystrophy | alpha7betagal myoblasts, beta-gal FDG fluorescence, 48 h | Potency, µM (top dose mostly 38.3 µM), for the others: top-dose activation, actives largely listed as activators | actives 0.064% (n = 350,000) | AID 624291;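 also: potency is read from the fitted curve at half-maximal effect; 100% = response of the positive control SU9516; nearly all actives have a fitted effect of over 60% in size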
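Alpha7betagal+/- myoblasts (passage 13) were plated 16-24 hr, then exposed to compounds (1:260 dilution of DMSO stock) for 48 hours at 37C. After MPER lysis, β-galactosidase reporter activity was read as FDG fluorescence (ex 480/em 540) after 30 minutes.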
IL1B secr inh: inhibitors of inflammasome signaling (IL-1 beta secretion); activity change, % at 57.5 µM; actives 4.7% (n = 360,000); THP-1 LPS/ATP IL-1B secretion, AlphaLISA, 16 h; stronger effect = lower value; in the data active = activity change below about -50%; inconclusive = mostly about -30% to -49%; also: % is scaled to controls: 0 for no effect and ±100 for the full control effect
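Secreted IL-1B measured by AlphaLISA bead assay after 16 h compound exposure of THP-1 cells; compounds (final up to 57.5 uM) added 1 h before LPS (250 ng/mL) and ATP (1.25 mM) stimulation; lower signal means less secretion.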
DRD3 agonist: activates the human D3 dopamine receptor. D3R DiscoveRx beta-arrestin cells, luminescence, 90 min. actives 0.58% (n = 410,000). max activation, %. P35462. AID 652048; in the data active = max activation above about 30%; also: 0% is about no effect
Target sequence (P35462 whole entry, looked up): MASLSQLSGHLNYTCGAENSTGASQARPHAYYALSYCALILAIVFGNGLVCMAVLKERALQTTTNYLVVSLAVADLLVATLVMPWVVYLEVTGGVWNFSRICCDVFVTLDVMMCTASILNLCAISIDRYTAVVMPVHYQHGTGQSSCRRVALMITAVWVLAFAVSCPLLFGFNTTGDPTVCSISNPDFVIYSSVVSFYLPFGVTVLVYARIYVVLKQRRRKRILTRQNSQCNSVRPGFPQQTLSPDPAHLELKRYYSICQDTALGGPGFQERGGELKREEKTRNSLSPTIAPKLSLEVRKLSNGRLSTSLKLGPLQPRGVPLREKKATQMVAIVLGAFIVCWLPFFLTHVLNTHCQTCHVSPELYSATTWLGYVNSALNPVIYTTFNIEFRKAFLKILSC
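Agonist mode: compounds and dopamine controls were applied to plated cells for 90 min at 37 degrees C after an overnight attachment at 1500 cells/well. Luminescent read-out followed 30 - 60 minutes at room temperature with DiscoveRx detection reagent.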
DRD3 antagonist: antagonists of human D3 dopamine receptor; actives 2.5% (n = 360,000); AID 652054; D3R cells, DiscoveRx beta-arrestin luminescence, antagonist mode; stronger effect = lower value; max response, negative = inhibition, %; P35462; in the data active = max response below about -50%; inconclusive = no clear call, values can overlap the other calls; also: % is scaled to controls: 0 for no effect and ±100 for the full control effect
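Cells expressing the human receptor were seeded at 1500 cells/well, incubated overnight at 37 degrees C in 5% CO2, then exposed to library compounds with dopamine controls for 90 minutes at 37 degrees C before luminescent detection.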
Active calls of the source: *; i = inactive; ? = inconclusive; . = no result given; [ ] = remark or other dose. The list is not random: actives were taken first. Their share in the collection is about 7%. Unless noted, calls follow the shape of the dose curve; as a rule, active = well fitted curve in the direction sought with a large enough effect; inconclusive = small, poorly fitted or top-dose-only effect, or another doubt; inactive = no such curve, though single readings can be large; an effect the other way counts as inactive or inconclusive.

SMILES | ATXN viability | ATXN2 expr inh | Integrin act MD | IL1B secr inh | DRD3 agonist | DRD3 antagonist
CCOc1ccc2nc(NC(=O)CSC3=NCCS3)sc2c1 | i | 4% | -54% | -92* | -7 | -19
CC(C)(C)NC(=O)C(c1ccc(-c2ccccc2)cc1)N(C[C@H]1CC[C@@H]([C@@H]2CC[C@H](CO)O2)O1)C(=O)c1ccc(-c2ccccc2)cc1 (stereo partly drawn) | . | ? | -43% | -55* | -7 | 0
COc1cc(CN2CCC3(CCC(CNC(=O)c4ccco4)O3)CC2)ccc1O (stereo not drawn) | i | . | . | . | . | .
O=C(NCc1nc2ccccc2[nH]1)C1=C[C@H](c2csc3ccccc23)C[C@H](OCc2ccc(CO)cc2)O1 | ? | -12% | -20% | -29 | -3 | 26
CCOC1=C2[C@H](c3ccc(Cl)cc3)N(S(=O)(=O)c3ccc(C)cc3)C[C@H]2n2c(=O)n(-c3ccccc3)c(=O)n2C1 | i | -2% | . | -8 | 6 | 13
Cc1nnn(C23CC4CC(CC(CC(=O)Nc5ccc(C)c(Cl)c5)(C4)C2)C3)n1 | i | -1% | -13% | -5 | 0 | 3
Cc1ccc(-c2csc(/C(C#N)=C(\O)CCl)n2)cc1 | i | 38% | 5% | -73* | 5 | 0
CN(Cc1ccccc1)c1nc2c(c(=O)[nH]c(=O)n2C)n1CCCc1ccccc1 | i | -16% | ? | -54* | -1 | 2
Cn1c(=O)c2c(nc(N/N=C/c3ccco3)n2C)n(C)c1=O | i | 0% | 35% | -7 | 3 | 12
CCS(=O)(=O)c1ncc(Cl)c(C(=O)NCc2ccccc2)n1 | . | . | . | . | -17 | .
CCN(CC)CCC(c1ccc(N(C)C)cc1)c1c(OC)cc(OC)c2c(-c3ccccc3)cc(=O)oc12 (stereo not drawn) | ? | ? | -40% | -14 | -10 | -8
c1ccc2c(c1)c1c(c3ccccc32)CN2CCCC2C1 (stereo not drawn) | ? | ? | -14% | -97* | -14 | ?
CCC(C(=O)NC1CC1)n1nc(C)c2c(C)n(-c3ccccc3)nc2c1=O (stereo not drawn) | i | 10% | -23% | 0 | -16 | 7
O=c1oc(-c2ccco2)nc2c1cnn2-c1ccccc1 | i | 1% | 24% | -19 | 6 | -24
Cn1cccc1CC(=O)N/N=C/c1ccc(Cl)c([N+](=O)[O-])c1 | ? | -33% | -37% | -90* | -2 | -6
Cc1ccc(C(=O)N2CCCC(c3ccc(Cl)cc3)=N2)cc1 | i | -20% | -22% | -54* | 18 | 13
CN1CCN(C2=Cc3ccc(Cl)cc3Sc3ccc(F)cc32)CC1 | i | ? | -62% | -71* | -16 | -19
S=c1nc(-c2ccccn2)c(-c2ccccn2)n[nH]1 | i | 0% | . | 8 | -11 | -78*
CCCOc1ccc(C2C(C(=O)c3ccc(C)o3)=C(O)C(=O)N2Cc2ccco2)cc1OCC (stereo not drawn) | i | 1% | 43% | -5 | -7 | -3
CN1CCN(C(=S)c2ccc(Cl)cc2)CC1 | i | 0% | 5% | -11 | 0 | -87*
CCOc1ccccc1C(=O)NCC(=O)N1CCN(Cc2ccc3c(c2)OCO3)CC1 | i | -13% | 18% | -80* | -17 | -10
COc1cc(OC)cc(C(=O)OCC(=O)NCc2ccco2)c1 | i | -10% | 0% | 0 | 2 | -9
COc1ccc(-c2noc(CSc3nnc(Cc4ccccc4)n3-c3cccc(C)c3)n2)cc1OC | i | -17% | -14% | -64* | 6 | -10
CCCCN1CC(=O)N2[C@@H]3c4cc(OC)ccc4OC[C@@H]3[C@H](C(=O)OCC)[C@]2(C)C1=O | i | 5% | -3% | -2 | 49* | 14
C=CCc1c(C)nc2c(OC)cccc2c1Cl | i | 28% | 0% | 16 | 3 | 18
SMILES | ATXN viability | ATXN2 expr inh | Integrin act MD | IL1B secr inh | DRD3 agonist | DRD3 antagonist
Cc1ccc(CNC(=O)c2ccc3c(c2)CCN3S(=O)(=O)c2ccccc2)cc1 | ? | 12% | . | . | 0 | .
CC(C)n1nccc1N(Cc1ccc(Cl)cc1)S(=O)(=O)c1ccccc1 | i | -28% | 0% | -71* | -14 | -4
CC(=O)/C=C/c1ccc2ccccc2n1 | i | 2% | -63% | -120* | -21 | 21
Cc1ccccc1OC1C(=O)N(Cc2ccc3c(c2)OCO3)C1c1sccc1C (stereo not drawn) | i | ? | -18% | -60* | -2 | -3
O=C(c1ccc(S(=O)(=O)Cc2ccccc2F)c([N+](=O)[O-])c1)N1CCCC1 | i | 43% | -65% | -103* | 6 | 12
CCc1ccc(NC(=O)CCn2c(=O)c3cccn3c3ccccc32)cc1 | i | -18% | -40% | 50 | -21 | -54*
Cc1ccccc1-c1cc(C(=O)Nc2sc(C(=O)OC(C)C)c(C)c2C#N)c2ccccc2n1 | ? | ? | -67% | -27 | 9 | -68*
COc1cc(Cl)ccc1OC1(C)CCN(Cc2ccc(-c3ccccn3)cc2)C1 (stereo not drawn) | ? | -38% | . | -13 | 45* | ?
COc1ccc(C(O)c2ncc(-c3ccc(Cl)cc3)[nH]2)cc1 (stereo not drawn) | i | 7% | . | -3 | -4 | -22
COCc1cc(C)nc(N2CCN(Cc3ccccc3)CC2)c1C#N | i | -17% | 8% | 20 | -24 | -90*
Cn1c(CN2CCCCC2)nc2cc(NS(=O)(=O)c3ccc(F)cc3)ccc21 | i | -6% | -12% | -2 | -33 | -73*
COC(CNC(=O)CNC(=S)N(Cc1ccccc1)Cc1cccnc1)OC | i | 9% | 11% | 5 | -14 | 0
COc1ccc2oc(=O)c(C(=O)Nc3cccc(C(=O)O)c3)cc2c1 | i | 0.89µM* | . | . | 3 | .
COCCN(CC1CCCN(C2Cc3ccccc3C2)C1)C(=O)CCC(N)=O (stereo not drawn) | i | -5% | -40% | -52* | -22 | ?
CC(C)C[C@@H](COc1ccccc1)N1CCN(CCc2ccccc2)CCC1=O | ? | -3% | -36% | -3 | -45 | ?
CC1=CC2=NC(=O)CC(C)(C(=O)N(CC(=O)NC3CCCC3)Cc3ccccc3)N2C=C1 (stereo not drawn) | i | 5% | 0% | -4 | -2 | 16
CCC(=O)NC[C@H](Cc1ccc(OCCc2nc(-c3ccccc3)oc2C)cc1)NC(C)=CC(=O)c1ccc(C(F)(F)F)cc1 | . | 22µM* | . | . | . | .
COc1ccc(OCc2nnc(SCC(=O)NNC(=O)c3ccc(C)cc3)n2C)cc1 | i | -1% | 26% | 18 | -25 | -118*
Cc1nnc(NC(=O)CSc2nnc(CNC(=O)c3ccc(F)cc3)o2)s1 | i | -21% | ? | -14 | 0 | -7
NC(c1ccccc1)c1csc(Nc2cc(Oc3ccccc3)ncn2)n1 (stereo not drawn) | ? | 0% | . | -77* | 2 | 21
COc1ccc(OC)c(Nc2c3ccccc3nc3ccccc23)c1 | 14µM* | 11µM* | -44% | -84* | -27 | ?
CC1CCc2c(ccc3ccccc23)C1=O (stereo not drawn) | i | 2% | 8% | -5 | -1 | 8
Cn1c2ccccc2c2c3c(c4c5ccccc5n(CCC#N)c4c21)CNC3=O | . | 6.9µM* | . | . | . | .
